The supplement of paper PMC10849652
Targets with a hit are over-represented here; the source holds about 8,800 in all. About 0.5% of all pairs of compound and target were hits.

Legend:
Test in all cases: log2 fold change, soluble protein after heating vs DMSO (PISA); higher = thermal stabilisation; K562 lysate, 10 uM; active = over 0.2 and 3.5 SD of the protein, either way, in both replicates (recomputed)
[1] = compound: C1=CC=C(C=C1)[C@H](COC2=CC3=C(C=C2)NC(=O)N3)NC(=O)C4=CC=CN(C4=O)CC5=CC(=C(C=C5)F)F
Outline: (§1)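 Pellets of K562 cells were dounce-homogenised in PBS pH 7.4 with 1 mM MgCl2, and the crude extract was held at 1 mg/mL protein for a 30 min treatment with 10 μM compound. Aliquots were heated for 3 min over 48°C-58°C and pooled before NP-40 was added to 0.5% at 4°C. The supernatant from 21,000xg for 90 min was quantified by TMTpro 16plex LC-MS/MS with channel sums equalised. Values are reported from duplicates as log-two fold change in thermal stability relative to solvent controls.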

[2] = compound: CC1=C(SC2=C1C(=N[C@H](C3=NN=C(N32)C)CC(=O)N)C4=CC=C(C=C4)Cl)C
Outline: as §1

[3] = compound: CC1=C2C(=CC=C1)N=C(N(C2=O)C3=CC=CC=C3C)CN4C=NC5=C(N=CN=C54)N
Outline: as §1

[4] = compound: Cc1sc2c(c1C)C(c1ccc(Cl)cc1)=N[C@@H](CC(=O)OC(C)(C)C)c1nnc(C)n1-2
Outline: as §1

[5] = compound: c1ccc([C@@H]2C[C@H]2NC2CCNCC2)cc1
Outline: as §1

Measured: log2 fold change

SRP54 (UniProt P61011)
Chain of UniProt P61011 (P61011 whole entry, looked up): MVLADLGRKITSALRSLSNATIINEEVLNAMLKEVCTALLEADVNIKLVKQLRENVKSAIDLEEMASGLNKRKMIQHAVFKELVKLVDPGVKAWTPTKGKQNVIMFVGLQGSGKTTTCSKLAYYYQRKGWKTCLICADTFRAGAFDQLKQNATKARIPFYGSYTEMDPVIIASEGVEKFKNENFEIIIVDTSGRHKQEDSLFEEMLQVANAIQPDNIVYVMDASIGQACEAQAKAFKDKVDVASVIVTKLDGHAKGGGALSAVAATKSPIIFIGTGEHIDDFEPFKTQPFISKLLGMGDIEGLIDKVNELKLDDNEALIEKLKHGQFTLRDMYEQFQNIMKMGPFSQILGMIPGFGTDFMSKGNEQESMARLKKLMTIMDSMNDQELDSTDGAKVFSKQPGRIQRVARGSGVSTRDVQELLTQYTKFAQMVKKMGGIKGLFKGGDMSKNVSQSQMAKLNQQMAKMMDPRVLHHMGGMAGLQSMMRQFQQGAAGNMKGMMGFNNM
inactive: [1] 0.023 | [2] 0.001 | [3] 0.03 | [4] 0.06 | [5] 0.049

SSU72 (UniProt Q9NP77)
Chain of UniProt Q9NP77 (Q9NP77 whole entry, looked up): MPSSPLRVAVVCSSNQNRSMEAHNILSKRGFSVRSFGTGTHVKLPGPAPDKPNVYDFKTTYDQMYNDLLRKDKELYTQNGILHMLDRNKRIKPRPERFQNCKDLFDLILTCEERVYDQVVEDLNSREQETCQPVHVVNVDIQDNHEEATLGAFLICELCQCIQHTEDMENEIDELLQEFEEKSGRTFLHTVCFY
inactive: [1] 0.014 | [2] 0.017 | [3] 0.078 | [4] 0.004 | [5] -0.17

SKA3 (UniProt Q8IX90)
Chain of UniProt Q8IX90 (Q8IX90 whole entry, looked up): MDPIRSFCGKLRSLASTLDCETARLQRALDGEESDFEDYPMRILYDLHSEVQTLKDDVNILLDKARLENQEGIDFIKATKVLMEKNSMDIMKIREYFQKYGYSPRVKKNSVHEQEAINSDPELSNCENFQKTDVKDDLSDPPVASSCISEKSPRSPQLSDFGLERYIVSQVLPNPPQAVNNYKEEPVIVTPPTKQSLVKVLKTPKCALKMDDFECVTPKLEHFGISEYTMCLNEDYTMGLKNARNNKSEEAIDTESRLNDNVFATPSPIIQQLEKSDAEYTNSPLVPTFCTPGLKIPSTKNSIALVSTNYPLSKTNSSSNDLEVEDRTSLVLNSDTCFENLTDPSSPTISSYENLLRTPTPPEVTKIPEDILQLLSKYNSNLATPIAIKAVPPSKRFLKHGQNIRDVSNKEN
inactive: [1] -0.008 | [2] -0.002 | [3] -0.009 | [4] -0.016 | [5] -0.02

SMG5 (UniProt Q9UPR3)
inactive: [1] -0.078 | [2] 0.041 | [3] 0.026 | [4] -0.047 | [5] -0.024

SYPL1 (UniProt Q16563)
Chain of UniProt Q16563 (Q16563 whole entry, looked up): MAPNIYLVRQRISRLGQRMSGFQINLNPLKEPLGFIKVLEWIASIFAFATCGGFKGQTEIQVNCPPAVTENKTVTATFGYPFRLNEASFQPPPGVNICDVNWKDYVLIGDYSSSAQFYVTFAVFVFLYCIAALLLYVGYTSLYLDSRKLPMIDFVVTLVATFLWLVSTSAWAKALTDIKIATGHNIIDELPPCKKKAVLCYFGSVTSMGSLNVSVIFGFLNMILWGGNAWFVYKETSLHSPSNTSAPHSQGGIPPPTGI
inactive: [1] -0.075 | [2] 0.003 | [3] -0.01 | [4] -0.041 | [5] -0.123

SMIM8 (UniProt Q96KF7)
Chain of UniProt Q96KF7 (Q96KF7 whole entry, looked up): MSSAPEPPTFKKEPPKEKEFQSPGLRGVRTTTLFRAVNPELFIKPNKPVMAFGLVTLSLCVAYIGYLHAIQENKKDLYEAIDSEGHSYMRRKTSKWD
inactive: [1] 0.061 | [2] 0.044 | [3] 0.004 | [4] 0.047 | [5] -0.157

SYNE2 isoform 2 (UniProt Q8WXH0)
inactive: [1] -0.037 | [2] 0.044 | [3] 0.02 | [4] -0.065 | [5] -0.416

TAOK2 (UniProt Q9UL54)
inactive: [1] -0.033 | [2] 0.118 | [3] -0.001 | [4] 0.242 | [5] -0.105

SNRNP40 (UniProt Q96DI7)
Chain of UniProt Q96DI7 (Q96DI7 whole entry, looked up): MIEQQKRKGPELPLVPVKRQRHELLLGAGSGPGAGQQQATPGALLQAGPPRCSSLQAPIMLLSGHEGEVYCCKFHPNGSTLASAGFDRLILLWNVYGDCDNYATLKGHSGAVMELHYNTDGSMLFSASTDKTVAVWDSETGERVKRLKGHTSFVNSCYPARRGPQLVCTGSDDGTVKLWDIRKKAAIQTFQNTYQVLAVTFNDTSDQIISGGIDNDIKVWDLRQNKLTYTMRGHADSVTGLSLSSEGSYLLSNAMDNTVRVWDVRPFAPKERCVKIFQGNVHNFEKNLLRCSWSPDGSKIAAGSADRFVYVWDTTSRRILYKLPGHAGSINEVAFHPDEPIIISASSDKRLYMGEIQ
inactive: [1] 0.023 | [2] -0.03 | [3] 0.012 | [4] 0 | [5] -0.002

SRPK1 (UniProt Q96SB4)
inactive: [1] -0.002 | [2] -0.023 | [3] 0.004 | [4] -0.015 | [5] -0.025

SLC16A1 (UniProt P53985)
inactive: [1] -0.015 | [2] 0.002 | [3] 0.042 | [4] 0.077 | [5] -0.245

SHKBP1 (UniProt Q8TBC3)
inactive: [1] 0.016 | [2] 0.02 | [3] 0.077 | [4] -0.027 | [5] 0.007

SKA1 (UniProt Q96BD8)
inactive: [1] -0.03 | [2] 0.005 | [3] 0.025 | [4] -0.018 | [5] 0.018

SPATA5L1 (UniProt Q9BVQ7)
Chain of UniProt Q9BVQ7 (Q9BVQ7 whole entry, looked up): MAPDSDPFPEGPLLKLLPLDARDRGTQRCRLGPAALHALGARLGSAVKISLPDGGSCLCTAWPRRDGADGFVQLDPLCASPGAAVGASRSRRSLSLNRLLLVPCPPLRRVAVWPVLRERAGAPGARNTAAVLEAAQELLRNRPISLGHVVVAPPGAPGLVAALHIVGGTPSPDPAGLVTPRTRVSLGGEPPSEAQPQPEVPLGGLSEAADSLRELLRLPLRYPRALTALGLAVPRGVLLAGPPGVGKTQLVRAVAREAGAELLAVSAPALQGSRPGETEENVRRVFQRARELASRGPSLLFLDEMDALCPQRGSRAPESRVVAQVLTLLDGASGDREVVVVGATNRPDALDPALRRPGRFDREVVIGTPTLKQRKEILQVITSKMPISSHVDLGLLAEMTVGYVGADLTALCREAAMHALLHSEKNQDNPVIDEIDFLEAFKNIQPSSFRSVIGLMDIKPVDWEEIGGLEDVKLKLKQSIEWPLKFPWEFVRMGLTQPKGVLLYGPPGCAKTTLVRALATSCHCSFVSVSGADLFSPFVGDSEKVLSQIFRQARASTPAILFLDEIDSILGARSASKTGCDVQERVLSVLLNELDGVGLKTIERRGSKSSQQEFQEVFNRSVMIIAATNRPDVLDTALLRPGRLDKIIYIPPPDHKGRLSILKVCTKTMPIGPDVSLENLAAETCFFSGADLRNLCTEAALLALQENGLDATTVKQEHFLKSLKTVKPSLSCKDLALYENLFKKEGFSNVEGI
inactive: [1] -0.019 | [2] 0.036 | [3] 0.006 | [4] -0.007 | [5] -0.039

SMG6 (UniProt Q86US8)
inactive: [1] 0.097 | [2] -0.041 | [3] -0.043 | [4] 0.076 | [5] 0.073

TAF9 (UniProt Q16594)
Chain of UniProt Q16594 (Q16594 whole entry, looked up): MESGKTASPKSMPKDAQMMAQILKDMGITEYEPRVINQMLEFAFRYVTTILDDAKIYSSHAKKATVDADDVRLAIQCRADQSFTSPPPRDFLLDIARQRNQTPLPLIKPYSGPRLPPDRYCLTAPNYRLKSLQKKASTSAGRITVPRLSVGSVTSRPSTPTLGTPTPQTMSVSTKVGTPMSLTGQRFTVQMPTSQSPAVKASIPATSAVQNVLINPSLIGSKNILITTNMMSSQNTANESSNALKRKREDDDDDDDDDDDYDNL
inactive: [1] 0.04 | [2] -0.004 | [3] 0.05 | [4] 0.019 | [5] 0.021

STMN3 (UniProt Q9NZ72)
inactive: [1] 0.046 | [2] -0.053 | [3] 0.065 | [4] -0.061

SMAP2 (UniProt Q8WU79)
Chain of UniProt Q8WU79 (Q8WU79 whole entry, looked up): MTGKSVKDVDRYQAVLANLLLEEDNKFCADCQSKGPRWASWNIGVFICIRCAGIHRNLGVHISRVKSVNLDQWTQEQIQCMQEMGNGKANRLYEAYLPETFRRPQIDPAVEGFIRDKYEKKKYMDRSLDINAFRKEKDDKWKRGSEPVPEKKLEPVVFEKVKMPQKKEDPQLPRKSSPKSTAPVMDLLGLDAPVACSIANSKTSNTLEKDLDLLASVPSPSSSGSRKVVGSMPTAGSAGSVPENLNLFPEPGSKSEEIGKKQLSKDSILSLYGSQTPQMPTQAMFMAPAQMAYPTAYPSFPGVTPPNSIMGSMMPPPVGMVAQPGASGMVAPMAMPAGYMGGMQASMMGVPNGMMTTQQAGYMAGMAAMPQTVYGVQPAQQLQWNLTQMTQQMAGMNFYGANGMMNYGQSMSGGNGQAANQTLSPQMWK
inactive: [1] 0.02 | [2] -0.002 | [3] 0.029 | [4] 0.049 | [5] 0.02

STK36 (UniProt Q9NRP7)
inactive: [1] -0.014 | [2] 0.174 | [3] 0.163 | [4] -0.43 | [5] -0.42

SPATA5 (UniProt Q8NB90)
inactive: [1] -0.024 | [2] -0.005 | [3] 0.026 | [4] 0.008 | [5] 0.02

STARD3 isoform 3 (UniProt Q14849)
inactive: [1] -0.015 | [2] 0.007 | [3] 0 | [4] -0.004 | [5] 0

SSB (UniProt E7ERC4)
inactive: [1] -0.137 | [2] 0.12 | [3] 0.186 | [4] -0.105 | [5] 0.444

SMC1B isoform 3 (UniProt Q8NDV3)
Chain of UniProt Q8NDV3 (Q8NDV3 whole entry, looked up): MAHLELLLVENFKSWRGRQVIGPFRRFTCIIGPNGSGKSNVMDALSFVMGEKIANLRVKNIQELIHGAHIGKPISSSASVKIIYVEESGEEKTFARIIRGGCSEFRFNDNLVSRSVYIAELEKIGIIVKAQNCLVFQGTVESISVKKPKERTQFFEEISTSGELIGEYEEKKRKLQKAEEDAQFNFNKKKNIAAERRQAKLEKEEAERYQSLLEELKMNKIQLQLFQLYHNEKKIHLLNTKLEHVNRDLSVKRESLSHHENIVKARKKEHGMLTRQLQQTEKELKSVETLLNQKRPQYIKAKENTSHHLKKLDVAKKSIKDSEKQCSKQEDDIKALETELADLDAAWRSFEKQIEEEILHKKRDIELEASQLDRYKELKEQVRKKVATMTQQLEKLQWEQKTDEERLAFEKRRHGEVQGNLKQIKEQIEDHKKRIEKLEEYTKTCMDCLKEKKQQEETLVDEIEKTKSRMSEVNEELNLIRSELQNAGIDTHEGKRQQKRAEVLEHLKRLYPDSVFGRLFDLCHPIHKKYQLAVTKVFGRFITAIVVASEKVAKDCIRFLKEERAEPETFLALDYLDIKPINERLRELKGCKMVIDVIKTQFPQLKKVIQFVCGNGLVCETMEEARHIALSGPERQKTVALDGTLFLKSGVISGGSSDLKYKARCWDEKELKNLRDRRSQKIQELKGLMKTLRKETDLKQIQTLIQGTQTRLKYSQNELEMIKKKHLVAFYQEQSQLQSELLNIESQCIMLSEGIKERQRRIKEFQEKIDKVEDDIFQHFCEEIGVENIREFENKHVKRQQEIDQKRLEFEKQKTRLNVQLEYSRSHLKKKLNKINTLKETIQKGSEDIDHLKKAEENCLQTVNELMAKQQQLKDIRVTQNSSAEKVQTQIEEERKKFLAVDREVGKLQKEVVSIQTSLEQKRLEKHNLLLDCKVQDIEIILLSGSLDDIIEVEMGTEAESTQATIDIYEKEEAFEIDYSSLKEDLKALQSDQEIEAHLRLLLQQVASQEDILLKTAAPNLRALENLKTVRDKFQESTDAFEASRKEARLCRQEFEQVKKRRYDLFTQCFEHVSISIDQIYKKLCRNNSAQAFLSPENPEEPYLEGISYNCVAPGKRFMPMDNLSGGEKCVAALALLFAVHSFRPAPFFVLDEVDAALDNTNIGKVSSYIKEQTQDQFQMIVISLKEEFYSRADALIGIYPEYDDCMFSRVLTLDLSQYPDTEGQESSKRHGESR
inactive: [1] 0.009 | [2] 0.076 | [3] 0.12 | [4] -0.063

SMYD3 (UniProt Q9H7B4)
Chain of UniProt Q9H7B4 (Q9H7B4 whole entry, looked up): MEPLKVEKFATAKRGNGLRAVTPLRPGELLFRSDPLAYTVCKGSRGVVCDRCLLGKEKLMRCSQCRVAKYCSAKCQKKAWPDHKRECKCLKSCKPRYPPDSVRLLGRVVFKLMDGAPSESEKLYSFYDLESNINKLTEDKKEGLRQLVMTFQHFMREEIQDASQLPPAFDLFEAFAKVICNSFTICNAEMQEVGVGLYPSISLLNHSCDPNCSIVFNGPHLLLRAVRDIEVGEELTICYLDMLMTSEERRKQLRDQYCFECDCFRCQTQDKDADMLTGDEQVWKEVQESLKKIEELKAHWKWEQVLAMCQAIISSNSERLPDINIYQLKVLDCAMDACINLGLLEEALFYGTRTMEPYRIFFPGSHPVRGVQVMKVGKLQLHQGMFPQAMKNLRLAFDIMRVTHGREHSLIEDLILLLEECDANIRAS
inactive: [1] 0.028 | [2] 0.05 | [3] 0.035 | [4] -0.001

SMARCA4 (UniProt P51532)
inactive: [1] -0.034 | [2] 0.016 | [3] 0.003 | [4] 0.014 | [5] 0.055
